# PubChem BioAssay AID2284158 (EPA ToxCast)
# The source made the active and inactive calls. How the source made its calls: active means hit-call score of the fitted dose curve at least 0.9, where 1 is the maximum; inconclusive means response in the unintended direction; inactive means score below 0.9.
# Biological target: D(1A) dopamine receptor (Homo sapiens) (UniProt P21728)
# Experiment: ERF_FR_GPCR_hDRD1: Eurofins (ERF) G Protein-Coupled Receptor (GPCR) Radioligand Binding LeadHunter Assay for human Dopamine Receptor D1 Antagonism, conducted at France lab site
# Protocol: ERF_FR_GPCR_hDRD1 is a biochemical, single-readout assay that uses extracted gene-proteins in a cell-free assay. Measurements were taken 1 hour after chemical dosing in a 96-well plate. See D1 Human Dopamine GPCR Binding (Antagonist Radioligand) Assay, Cerep.ERF_FR_GPCR_hDRD1 is an assay component calculated from the ERF_FR_GPCR_hDRD1 assay. It is designed to measure radioligand binding using a type of binding reporter as detected by scintillation counting with radiometry technology.Data from the assay component ERF_FR_GPCR_hDRD1 was analyzed at the assay endpoint, ERF_FR_GPCR_hDRD1, in the positive analysis fitting direction relative to DMSO as the negative control and baseline of activity. Using a type of binding reporter, loss-of-signal activity can be used to understand changes in binding as they relate to gene DRD1. To generalize the intended target to other relatable targets, this assay endpoint is annotated to the gpcr intended target family, where the subfamily is dopamine.
# Human cells are incubated for 60 minutes at room temprature with [3H]SCH 23390 ligand (0.3 nM) and SCH 23390 as control inhibitor.Test Sample Requirements: Minimum for 1) Screen: 60 ul of 10 mM stock -OR- 1 mg (pre-weighed) for 10 uM final testing. 2) Dose Response: 90 ul of 10 mM stock -OR- 1 mg (pre-weighed) for a top concentration at 10 uM.
# Chain of D(1A) dopamine receptor (Homo sapiens) (P21728 whole entry, looked up): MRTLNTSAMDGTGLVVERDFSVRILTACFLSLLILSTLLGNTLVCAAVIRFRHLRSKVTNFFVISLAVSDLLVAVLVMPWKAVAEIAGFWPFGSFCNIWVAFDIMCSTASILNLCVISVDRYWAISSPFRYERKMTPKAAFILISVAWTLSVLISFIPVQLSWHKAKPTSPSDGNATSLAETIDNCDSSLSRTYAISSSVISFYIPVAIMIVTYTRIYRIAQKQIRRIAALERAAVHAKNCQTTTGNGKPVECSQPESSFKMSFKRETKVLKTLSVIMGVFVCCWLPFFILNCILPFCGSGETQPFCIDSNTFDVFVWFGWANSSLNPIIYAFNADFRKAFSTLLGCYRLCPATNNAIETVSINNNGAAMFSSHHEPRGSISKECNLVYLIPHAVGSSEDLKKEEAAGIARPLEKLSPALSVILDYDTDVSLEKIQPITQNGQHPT
Structure (SMILES),outcome,AC50
COc1cc(CCC(=O)CC(=O)CCc2ccc(O)c(OC)c2)ccc1O,inactive,
COc1cc(/C=C/C(=O)CC(=O)/C=C/c2ccc(O)c(OC)c2)ccc1O,,2040 nM (active)
O=C(/C=C/c1ccc(O)cc1)CC(=O)/C=C/c1ccc(O)cc1,,1070 nM (active)
